Screening results as filed in PubChem.
NLRP3 yeast inh – blocks the NALP3 inflammasome reconstituted in yeast; Yeast reconstituted NLRP3/ASC/caspase-1, beta-gal luminescence, 24 h; inhibition, % at 10 µM; 330,000 compounds, 0.39% hits; AID 2825;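 active means inhibition of 50% or more; inactive means inhibition below 50%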;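 further: plate controls were induced DMSO wells for no effect and uninduced yeast grown without galactose for full effect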
SKKanGAS inh – blocks kanamycin growth of S. pyogenes SKKanGAS strain; BacTiter-Glo, 6 h; inhibition, % at 7.5 µM; 300,000 compounds, 1.3% hits; AID 1662;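 active means mean replicate score, as percent of positive control median, at least 50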;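 further: strain carries kanamycin resistance gene driven by streptokinase promoter and grows in 40 µg/ml kanamycin; loss of luminescence reflects streptokinase promoter inhibition or plain growth inhibition; 0% = median of DMSO wells and 100% = positive control at its reference dose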
tim10-1 inh – growth inhibitors of tim10-1 mutant yeast. S. cerevisiae tim10-1 ts strain growth, BacTiter-Glo, 24 h. inhibition, % at 20 µM. 330,000 compounds, 2.2% hits. AID 463190;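 active means inhibition of at least 40%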;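 further: mutant grown at 25 °C; 0% = DMSO wells with yeast and 100% = wells holding no yeast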
tim23-1 inh – inhibits growth of tim23-1 mutant yeast; S. cerevisiae tim23-1 growth, BacTiter-Glo luminescence, 24 h; inhibition, % at 20 µM; 330,000 compounds, 1.3% hits; AID 463212;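 active means growth inhibition of the mutant yeast at or above 50%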;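 further: temperature-sensitive mutant grown at 25 °C; plate controls were DMSO-treated mutant yeast for no effect and medium wells lacking yeast for full effect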
TIM10 inh – inhibits growth of TIM10 yeast strain. S. cerevisiae TIM10 strain growth, BacTiter-Glo luminescence, 24 h. inhibition, % at 10 µM. 330,000 compounds, 1.4% hits;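 active means inhibition of 40% or more at the single tested concentration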;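 further: wild-type TIM10 isogenic control strain grown at permissive 25 °C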
NALP3 confirm – confirmation of NALP3 inhibitors in yeast; shares compounds with NLRP3 yeast inh; yeast expressing human NALP3, luminescence; inhibition, % at 10 µM; 1,300 compounds, 81% hits; in the data active means inhibition above about 48%
Casp1 ASC ctr – counter-screen for NALP3 inhibitors: yeast caspase-1-ASC; shares compounds with NLRP3 yeast inh; yeast expressing Caspase-1-ASC, luminescence counter screen; inhibition, % at 10 µM; 1,000 compounds, 66% hits
NALP3 yeast rt – confirmation retest of NALP3 inhibitors in yeast | shares compounds with NLRP3 yeast inh | yeast expressing human NALP3, luminescence read-out | inhibition, % at 10 µM | 1,000 compounds, 53% hits | AID 488794
tim10-1 conf – confirmation of tim10-1 mutant yeast growth inhibitors. 7,400 compounds, 56% hits. S. cerevisiae tim10-1 ts strain growth, BacTiter-Glo, 24 h. AID 463213. inhibition, % at 20 µM. shares compounds with tim10-1 inh;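 active means inhibition of yeast growth at or above a set limit in either of two repeat tests at 20 µM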;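 further: tim10-1 mutant grown at permissive 25 °C to find synthetic lethal compounds; 0% = DMSO yeast wells and 100% = medium wells without yeast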
tim10 confirm – TIM10 yeast growth inhibition, confirmed | shares compounds with TIM10 inh | S. cerevisiae tim10 strain growth, BacTiter-Glo luminescence, 24 h | inhibition, % at 10 µM | 4,600 compounds, 63% hits | AID 463215;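 active means inhibition of yeast growth at or above a set limit in either of two replicates at 10 µM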;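 further: this counterscreen used the strain with wild-type TIM10; 0% = yeast with DMSO and 100% = medium wells lacking yeast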
tim23-1 confirm – confirmation of tim23-1 mutant yeast growth inhibitors; inhibition, % at 20 µM; shares compounds with tim23-1 inh; AID 463218; S. cerevisiae tim23-1 growth, BacTiter-Glo luminescence, 24 h; 4,400 compounds, 83% hits;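 active means inhibition above about 39% in either of two replicate wells at 20 µM, limit read from the data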;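 further: temperature-sensitive tim23-1 mutant grown at 25 °C; 0% = DMSO wells with yeast and 100% = medium wells without yeast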
Numbers without * were called inactive; / = no result given; ! = not active in a repeat. Hits are enriched below; roughly 4.6% of the tested compounds scored in any of these assays. Unless noted, no stated cut-off is given here; in the data, active means inhibition above about 50%; inactive means the rest.

SMILES | NLRP3 yeast inh | SKKanGAS inh | tim10-1 inh | tim23-1 inh | TIM10 inh | NALP3 confirm | Casp1 ASC ctr | NALP3 yeast rt | tim10-1 conf | tim10 confirm | tim23-1 confirm
Cc1sc2ncnc(Oc3ccc(-n4ccnc4)cc3)c2c1C | 53* | 5 | 52* | 46 | 69* | 61* | 69* | 48 | 53* | -5 | /
CCOc1cc(/C=C\[N+](=O)[O-])ccc1OCC(=O)Nc1ccccc1C | 58* | 58* | 13 | 58* | 56* | 25 | / | / | / | 13 | 78*
CC1CC1C(=O)Nc1ccc(-c2ccccc2)cc1 (configuration not stated) | 51* | 13 | 35 | 43 | 43* | 64* | / | / | / | 36* | /
O=C(Oc1oc(-c2ccco2)nc1C=Nc1ccccc1)c1ccoc1 | -2 | 4 | 18 | 10 | -2 | / | / | / | / | / | /
CN(C(=O)CSc1nnc(COc2ccccc2F)n1N)C1CCS(=O)(=O)C1 (configuration not stated) | 4 | -12 | -3 | -3 | -8 | / | / | / | / | / | /
S=C(Nc1ccccc1)Nc1ccc(Cl)cn1 | 32 | 8 | 18 | -2 | 34 | / | / | / | / | / | /
CCOc1cc(OCC)cc(C(=O)NC(=S)Nc2cccc(C(F)(F)F)c2)c1 | 20 | 30 | 2 | 13 | -27 | / | / | / | / | / | /
O=c1c2ccc(Cl)cc2nc(-c2ccc([N+](=O)[O-])cc2)n1O | 57* | 1 | 33 | 55* | 63* | 81* | 62* | 54* | / | 45* | 63*
Nc1ccc2nc(SCc3ccccc3F)sc2c1 | 52* | 5 | -12 | 63* | 6 | 22 | / | / | / | / | 43*
COc1ccc(CNC(=O)c2c(C)oc3c2C(=O)c2ccccc2C3=O)cc1 | 69* | 87* | 83* | 89* | 57* | 71* | 5 | 43 | 74* | 68* | 86*
Cc1noc2ncnc(Sc3c(Cl)cccc3Cl)c12 | -16 | 16 | 25 | 5 | 23 | / | / | / | / | / | /
O=C(/C=C/c1ccccc1Cl)Nc1ccccc1 | 65* | 11 | 8 | 65* | 33 | 75* | 79* | 74* | / | / | 58*
O=C(Nc1ccccc1)C1C(c2ccccc2)C1(Cl)Cl (configuration not stated) | 59* | 20 | 43* | 55* | 25 | 72* | 64* | 60* | 24 | / | 48*
Cc1c2ccccc2c(C)c2c1ccc1ccccc12 | 65* | / | 50* | 77* | 84* | 62* | / | / | 47* | 88* | 80*
O=C(NCCCN1CCOCC1)c1c(O)c2cc(Br)cc(Br)c2[nH]c1=O | 63* | / | 51* | 46 | 67* | 81* | 31 | 39 | 47* | 74* | /
CC(C)(C)c1ccc(OCC(=O)O/N=C(\N)c2ccncc2)cc1 | 15 | -5 | 21 | 0 | 12 | / | / | / | / | / | /
CN1CCN(c2cc(-c3ccccc3)nc3cc(-c4ccc(F)cc4)nn23)CC1 | 52* | 11 | 11 | 55* | 34 | 63* | 68* | 66* | / | / | 43*
O=C(NC12CC3CC(CC(C3)C1)C2)c1ccc(Br)o1 | -3 | 2 | 24 | 25 | 35 | / | / | / | / | / | /
COc1ccc(COC(=O)c2ccc(C)c(S(=O)(=O)N3CCOCC3)c2)cc1F | -12 | -2 | 2 | 13 | 2 | / | / | / | / | / | /
COc1cc(NC(=O)N[C@@H](Cc2c[nH]c3ccccc23)C(=O)O)c(C(=O)O)cc1OC | 10 | 4 | -5 | 19 | 3 | / | / | / | / | / | /
Cc1ccc2c(c1)sc(=NC(=O)c1cccs1)n2C | 58* | -9 | 15 | 50 | 59* | 42 | 16 | 31 | / | 60* | /
COc1ccc(C(=O)/C=C2/C(=O)Nc3ccccc32)c(OC)c1 | 69* | 9 | 50* | 70* | 68* | 82* | 76* | 80* | 59* | 67* | -23
Cc1ccc(Nc2c(-c3ccccn3)nc3cc(C)ccn23)cc1 | 53* | 101* | 36 | 57* | 25 | 63* | 50* | 41 | / | / | 50*
COc1ccc(C(C)(C)C)cc1NC(=O)COC(=O)CN1C(=O)NC2(CCCCC2C)C1=O (configuration not stated) | 11 | / | 5 | 15 | 7 | / | / | / | / | / | /
CCc1nnc(NC(=O)CN2CCN(c3ccccc3F)CC2)s1 | 7 | 0 | -3 | 13 | 14 | / | / | / | / | / | /
SMILES | NLRP3 yeast inh | SKKanGAS inh | tim10-1 inh | tim23-1 inh | TIM10 inh | NALP3 confirm | Casp1 ASC ctr | NALP3 yeast rt | tim10-1 conf | tim10 confirm | tim23-1 confirm
CSc1nc2cc(Oc3cccc(Cl)c3Cl)c(Cl)cc2[nH]1 | 83* | 96* | 53* | 74* | 55* | 91* | 96* | 95* | 51* | 65* | -21
COc1cc2[nH]c(=O)c(C(=O)NCCCN3CCOCC3)c(O)c2cc1OC | 4 | -4 | -23 | -19 | 5 | / | / | / | / | / | /
Nc1nc(-c2cc(-c3ccccc3)no2)cs1 | 56* | 8 | 26 | 80* | 51* | 75* | 64* | 61* | / | 58* | 75*
NC(=NCCCCCCN=C(N)/N=C(\N)Nc1ccc(Cl)cc1)/N=C(\N)Nc1ccc(Cl)cc1 | 69* | 103* | 66* | 23 | -229 | 74* | 61* | 52* | 41*! | / | /
CCOc1ccc(NC(=O)CN2CC(c3ccccc3)CC2=O)cc1 (configuration not stated) | 1 | -10 | 15 | 23 | 14 | / | / | / | / | / | /
COc1ccccc1C(C[N+](=O)[O-])c1c(N)n(C)c(=O)n(C)c1=O (configuration not stated) | 77* | -5 | 57* | 82* | 55* | 51* | 75* | 49 | 61* | 64* | 84*
CCNC(=S)NNC(=O)c1cc(-c2cccc(OCC)c2)nc2ccccc12 | 7 | 5 | 37 | 22 | 15 | / | / | / | / | / | /
Cc1nn(CC(=O)N(CC(C)C)C2CCS(=O)(=O)C2)c(C)c1[N+](=O)[O-] (configuration not stated) | 18 | / | -3 | 2 | -11 | / | / | / | / | / | /
Cc1ccc(-c2csc(NC(=O)c3ccc(Br)cc3)c2C(=O)O)cc1 | 91* | 26 | 81* | 84* | 82* | 96* | 95* | 88* | 82* | 93* | 89*
N#Cc1ccc(C(=O)Nc2nnc(-c3ccccn3)o2)cc1 | -27 | 4 | 13 | 14 | 10 | / | / | / | / | / | /
